Results from PubChem BioAssay (EPA / NIEHS).
“And” between values parts separate entries of the source, which are not always exact repeats. Equal values may be shown once. More than one record can exist for a structure, and the calls need not agree. The source made the active and inactive calls. The calls were made as follows: active = hit-call score of the fitted dose curve at least 0.9, where 1 is the maximum; inactive = score below 0.9.

Assays:
[1] = ATG_GLI_CIS: Attagene CIS-FACTORIAL HepG2 Assay for human Zinc Finger Protein GLI1 (AID 2282945); conditions: HepG2, Attagene cis-factorial reporter mRNA, GLI element; actives raise or lower the signal
In short: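 Transiently transfected HepG2 cells report endogenous transcription factor activity via cis-element-driven reporter units. After 24 h compound exposure, reporter mRNA was measured by RT-PCR with capillary electrophoresis; bidirectional fitting against DMSO baseline.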

[2] = molecular target: Bile acid receptor (Homo sapiens) (UniProt Q96RI1); assay: ATG_IR1_CIS: Attagene CIS-FACTORIAL HepG2 Assay for human Nuclear Receptor Subfamily 1 Group H Member 4 (NR1H4), IR1 submotif (AID 2282946); conditions: IR1 reporter transcription, actives raise or lower the signal
In short: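 HepG2 cells transiently transfected with multiple cis-promoter-driven reporter units to measure endogenous transcription factor activity; 24 h exposure. Reporter mRNA read by RT-PCR, FAM labelling, HpaI digestion and capillary electrophoresis. Bidirectional fit versus DMSO.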

[3] = ATG_GRE_CIS: Attagene CIS-FACTORIAL HepG2 Assay for human Glucocorticoid Response Elements (GRE) (AID 2282947); conditions: HepG2 GRE cis-reporter, Attagene multiplex mRNA; actives raise or lower the signal
In short: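 Endogenous transcription factor activity is read through cis-element reporter constructs transiently transfected into HepG2 cells. After 24 h treatment, labelled RT-PCR products are resolved by capillary electrophoresis; DMSO sets baseline for bidirectional curve fitting.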

[4] = ATG_ISRE_CIS: Attagene CIS-FACTORIAL HepG2 Assay for human Interferon Regulatory Factor 1 (IRF1) binding to an Interferon-Stimulated Response Element (ISRE) (AID 2282948); conditions: HepG2 ISRE cis-reporter (Attagene), mRNA transcription readout; actives raise or lower the signal
In short: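 Transfected HepG2 (multiple reporter transcription units, cis elements) dosed 24 h. RNA → oligo(dT) RT → PCR → 6-FAM primer extension → HpaI → CE. DMSO = negative control/baseline.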

[5] = ATG_M_32_CIS: Attagene CIS-FACTORIAL HepG2 Assay for M32 Transcription Factor (Internal Marker) (AID 2282949); conditions: HepG2 Attagene cis-factorial M32 reporter, mRNA; actives raise or lower the signal;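 also: background control marker of the multiplexed CIS panel rather than a real target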
In short: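 Following 24 h chemical exposure of HepG2 cells transiently expressing cis-promoter reporter constructs, reporter transcript levels were determined by RT-PCR with fluorescent labelling and capillary electrophoresis, then fitted bidirectionally against DMSO.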

[6] = ATG_M_06_CIS: Attagene CIS-FACTORIAL HepG2 Assay for M06 Transcription Factor (Internal Marker) (AID 2282950); conditions: HepG2 Attagene CIS-FACTORIAL M06 internal marker reporter; actives raise or lower the signal
In short: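 Serves as a background control readout. Transfected HepG2 exposed to compounds for 24 h, then reporter transcripts quantified by fluorescent RT-PCR and capillary electrophoresis. Both directions fitted against DMSO baseline.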

[7] = molecular target: Hypoxia-inducible factor 1-alpha (Homo sapiens) (UniProt Q16665); assay: ATG_HIF1a_CIS: Attagene CIS-FACTORIAL HepG2 Assay for human Hypoxia Inducible Factor 1 (HIF1A) (AID 2282951); conditions: HepG2 Attagene cis-factorial HIF1a reporter transcription; actives raise or lower the signal
In short: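 Measures endogenous transcription-factor activity through cis-regulated reporter mRNA in HepG2. Cells dosed 24 h; transcripts quantified by RT-PCR with 6-FAM-labelled products separated by capillary electrophoresis; DMSO serves as negative control.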

[8] = molecular target: Hepatocyte nuclear factor 6 (Homo sapiens) (UniProt Q9UBC0); assay: ATG_HNF6_CIS: Attagene CIS-FACTORIAL HepG2 Assay for human Hepatocyte Nuclear Factor 6 (HNF6) (AID 2282952); conditions: HepG2 Attagene cis-factorial HNF6 reporter transcription; actives raise or lower the signal
In short: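 Transiently transfected HepG2 cells expressing cis-regulated reporter transcription units were exposed to chemical for 24 h in a 24-well format. Reporter transcript abundance was determined by fluorescence capillary electrophoresis.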

[9] = molecular target: Heat shock factor protein 1 (Homo sapiens) (UniProt Q00613); assay: ATG_HSE_CIS: Attagene CIS-FACTORIAL HepG2 Assay for human Heat Shock Transcription Factor 1 (HSE) (AID 2282953); conditions: HepG2 HSE cis-reporter, Attagene RNA transcription; actives raise or lower the signal
In short: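 Endogenous transcription factor activity in transiently transfected HepG2, read as reporter mRNA by RT-PCR with fluorescent capillary electrophoresis after 24 h. Gain or loss of signal fitted versus DMSO baseline.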

[10] = ATG_MRE_CIS: Attagene CIS-FACTORIAL HepG2 Assay for human Metal Responsive Element (MRE) (AID 2282954); conditions: HepG2 MRE cis-reporter transcription, Attagene multiplex; actives raise or lower the signal
In short: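 Fluorescent reporter fragments separated by capillary electrophoresis give mRNA induction for the MRE unit after 24 h treatment of transfected HepG2 cells. Endogenous transcription-factor activity is read; DMSO serves as negative control and baseline.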

Measured: AC50

Chain of Hepatocyte nuclear factor 6 (Homo sapiens) (Q9UBC0 whole entry, looked up): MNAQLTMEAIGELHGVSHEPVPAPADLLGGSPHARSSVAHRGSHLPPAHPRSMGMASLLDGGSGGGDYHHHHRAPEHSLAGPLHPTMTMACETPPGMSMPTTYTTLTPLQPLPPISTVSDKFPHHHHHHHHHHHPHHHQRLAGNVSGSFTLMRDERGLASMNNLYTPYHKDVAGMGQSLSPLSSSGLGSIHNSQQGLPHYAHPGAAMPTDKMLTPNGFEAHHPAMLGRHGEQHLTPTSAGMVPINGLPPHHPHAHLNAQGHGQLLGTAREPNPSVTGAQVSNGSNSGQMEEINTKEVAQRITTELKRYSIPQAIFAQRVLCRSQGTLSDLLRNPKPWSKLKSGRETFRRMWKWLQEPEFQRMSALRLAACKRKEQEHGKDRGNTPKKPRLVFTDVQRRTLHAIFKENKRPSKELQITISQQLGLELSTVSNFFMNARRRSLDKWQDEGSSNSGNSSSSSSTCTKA
Chain of Hypoxia-inducible factor 1-alpha (Homo sapiens) (Q16665 whole entry, looked up): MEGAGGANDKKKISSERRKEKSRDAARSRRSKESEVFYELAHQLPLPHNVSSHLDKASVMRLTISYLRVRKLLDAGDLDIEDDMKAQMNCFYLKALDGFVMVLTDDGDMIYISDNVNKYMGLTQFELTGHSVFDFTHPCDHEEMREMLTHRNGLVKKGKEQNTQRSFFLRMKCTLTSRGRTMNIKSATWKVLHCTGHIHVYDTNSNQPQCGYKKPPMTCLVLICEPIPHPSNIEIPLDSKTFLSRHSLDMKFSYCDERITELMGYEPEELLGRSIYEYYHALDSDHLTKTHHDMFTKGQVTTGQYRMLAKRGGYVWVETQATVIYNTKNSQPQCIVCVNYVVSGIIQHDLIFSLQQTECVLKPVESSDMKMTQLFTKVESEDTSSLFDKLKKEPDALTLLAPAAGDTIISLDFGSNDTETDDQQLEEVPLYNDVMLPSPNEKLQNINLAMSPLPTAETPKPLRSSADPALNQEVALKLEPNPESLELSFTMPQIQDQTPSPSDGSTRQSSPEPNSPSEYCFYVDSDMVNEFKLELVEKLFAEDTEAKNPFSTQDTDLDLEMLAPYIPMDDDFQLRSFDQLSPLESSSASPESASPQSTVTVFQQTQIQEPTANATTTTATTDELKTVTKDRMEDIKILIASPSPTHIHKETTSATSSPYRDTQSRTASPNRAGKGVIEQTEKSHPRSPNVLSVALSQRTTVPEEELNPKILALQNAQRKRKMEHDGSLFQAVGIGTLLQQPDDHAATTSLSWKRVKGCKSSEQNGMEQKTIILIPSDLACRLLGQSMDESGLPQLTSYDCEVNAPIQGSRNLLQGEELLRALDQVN
Chain of Heat shock factor protein 1 (Homo sapiens) (Q00613 whole entry, looked up): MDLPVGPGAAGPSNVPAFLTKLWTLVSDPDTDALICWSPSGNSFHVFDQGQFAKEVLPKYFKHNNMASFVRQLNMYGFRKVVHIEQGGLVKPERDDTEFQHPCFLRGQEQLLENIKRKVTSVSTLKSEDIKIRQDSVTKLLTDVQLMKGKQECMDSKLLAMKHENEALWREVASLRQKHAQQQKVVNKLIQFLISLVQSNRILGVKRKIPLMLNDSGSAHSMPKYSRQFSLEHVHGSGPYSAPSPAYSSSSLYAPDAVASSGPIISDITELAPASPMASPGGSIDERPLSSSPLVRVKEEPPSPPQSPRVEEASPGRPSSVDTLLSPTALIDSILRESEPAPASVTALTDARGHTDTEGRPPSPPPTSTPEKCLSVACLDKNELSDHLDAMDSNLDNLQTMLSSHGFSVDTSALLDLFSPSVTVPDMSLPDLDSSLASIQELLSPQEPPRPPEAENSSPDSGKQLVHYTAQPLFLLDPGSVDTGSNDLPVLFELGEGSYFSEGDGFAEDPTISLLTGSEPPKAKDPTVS
Chain of Bile acid receptor (Homo sapiens) (Q96RI1 whole entry, looked up): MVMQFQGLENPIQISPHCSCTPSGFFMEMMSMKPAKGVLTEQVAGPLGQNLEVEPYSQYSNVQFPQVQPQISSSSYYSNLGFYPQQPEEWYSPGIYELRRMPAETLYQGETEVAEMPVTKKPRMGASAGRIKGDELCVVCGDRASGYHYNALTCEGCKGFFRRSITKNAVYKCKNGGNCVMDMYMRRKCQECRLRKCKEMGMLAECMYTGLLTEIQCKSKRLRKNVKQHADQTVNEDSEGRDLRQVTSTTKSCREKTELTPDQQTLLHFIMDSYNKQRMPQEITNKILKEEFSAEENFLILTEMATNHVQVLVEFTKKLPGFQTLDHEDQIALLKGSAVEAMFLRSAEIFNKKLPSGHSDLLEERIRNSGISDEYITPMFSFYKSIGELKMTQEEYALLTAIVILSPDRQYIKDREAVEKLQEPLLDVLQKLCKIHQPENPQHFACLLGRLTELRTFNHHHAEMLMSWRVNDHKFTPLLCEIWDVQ

Nc1cccc2c(N)cccc12
inactive: all assays above

CC(C)(C)CC(C)(C)c1ccc(O)c(-n2nc3ccccc3n2)c1
inactive: all assays above

c1ccc2c(c1)ccc1ccccc12
active: [7] 26.9 µM
inactive: all other assays above

CC(C)(C)c1ccc(O)c(C(C)(C)C)c1
active: [2] 5.79 µM
inactive: all other assays above

CCCCCCCCCCCCc1ccccc1S(=O)(=O)O
inactive: all assays above

CCc1nn(C2CCCCC2)c2cc(C3(C#N)CCC(C(=O)O)CC3)ccc12 (stereo not given)
active: [4] 67.2 µM | [7] 100 µM | [10] 100 µM
inactive: all other assays above

C=C(C)C(=O)OCCC(F)(F)C(F)(F)C(F)(F)C(F)(F)C(F)(F)C(F)(F)F
inactive: all assays above

CCCCCCCCCCCCCC[N+](C)(C)C
active: [2] 9.85 µM | [10] 8.9 µM
inactive: [1] | [2] | [3] | [4] | [5] | [6] | [7] | [8] | [9] | [10]

CCCOC(=O)c1ccc(O)cc1
active: [7] 176 µM | [10] 100 µM
inactive: [1] | [2] | [3] | [4] | [5] | [6] | [7] | [8] | [9] | [10]

CC(C)(C)c1cc(C(C)(C)C)c(O)c(C(C)(C)C)c1
inactive: [1] | [3] | [4] | [5] | [6] | [7] | [8] | [9]
active: [2] 698 nM and 2.29 µM | [4] 138 µM | [7] 100 µM | [10] 100 µM and 36.8 µM

CCCCC(CC)COC(=O)CCCCC(=O)OCc1ccccc1 (stereo not given)
inactive: all assays above

Cc1cc(CCN2CCN(c3nsc4ccccc34)CC2)cc2c1NC(=O)CC2(C)C
active: [4] 8.79 µM | [10] 13.3 µM
inactive: all other assays above

CC[C@H](C)[C@@H](C(=O)O)n1sc2ccccc2c1=O
inactive: all assays above

c1ccc2cc3c(ccc4ccccc43)cc2c1
inactive: [1] | [2] | [4] | [5] | [6] | [7] | [8] | [9] | [10]
active: [2] 621 nM and 25.4 µM and 1.92 µM | [7] 3.05 µM and 2.3 µM | [9] 120 µM

NCC(F)(F)C(F)(F)C(F)(F)C(F)(F)C(F)(F)C(F)(F)C(F)(F)F
inactive: all assays above

CC[C@H](c1ccc(O)cc1)[C@@H](CC)c1ccc(O)cc1
inactive: [1] | [2] | [3] | [4] | [5] | [6] | [8] | [9] | [10]
active: [2] 11.1 µM | [4] 11.1 µM and 17.2 µM | [10] 11.1 µM

NC(=O)N1C(=O)C(C(=O)c2cc(Cl)cs2)c2cc(F)c(Cl)cc21 (stereo not given)
active: [7] 6.79 µM | [10] 14.9 µM
inactive: all other assays above

CC(=O)CC(C)(C)O
inactive: all assays above

CCCCCCCCCCCCN1CCCC1=O
inactive: all assays above

CCCCOCCO
inactive: all assays above

Oc1cccc(O)c1
inactive: all assays above

N#C[C@@H]1CC(F)(F)CN1C(=O)CNC1CC2CCC(C1)N2c1ncccn1 (stereo not given in full)
inactive: all assays above

Cc1oc(-c2ccccc2)nc1CCOc1ccc(C[C@H](Nc2ccccc2C(=O)c2ccccc2)C(=O)O)cc1
active: [2] 11 µM | [7] 17.6 µM | [9] 17.6 µM | [10] 20.8 µM
inactive: all other assays above

O=c1c(-c2ccc(O)cc2)coc2cc(O)ccc12
active: [2] 52.6 µM and 100 µM
inactive: [1] | [2] | [3] | [4] | [5] | [6] | [8] | [9] | [10]

OCCC(F)(F)C(F)(F)C(F)(F)C(F)(F)C(F)(F)C(F)(F)F
inactive: [1] | [2] | [3] | [4] | [5] | [6] | [7] | [8] | [9] | [10]
active: [2] 187 µM | [3] 133 µM | [4] 100 µM | [5] 100 µM | [9] 100 µM | [10] 147 µM

OC1CCC(C2CCCCC2)CC1 (stereo not given)
inactive: [1] | [2] | [3] | [4] | [5] | [6] | [7] | [8] | [9] | [10]
active: [1] 70.6 µM | [2] 100 µM | [4] 73.8 µM and 81.2 µM | [7] 100 µM | [8] 154 µM | [10] 121 µM and 128 µM

COCC(C)OCC(C)O (stereo not given)
inactive: all assays above

O=C(O)Cc1cc(I)c(Oc2cc(I)c(O)c(I)c2)c(I)c1
inactive: [1] | [3] | [4] | [5] | [6] | [7] | [8]
active: [1] 67 µM | [3] 17.2 µM | [5] 108 µM | [9] 40.5 µM and 44.9 µM | [10] 32.7 µM and 54.7 µM

Oc1cc2ccccc2c2ccccc12
inactive: all assays above

OCCC(F)(F)C(F)(F)C(F)(F)C(F)(F)C(F)(F)C(F)(F)C(F)(F)C(F)(F)F
active: [1] 59.2 µM | [4] 150 µM | [8] 171 µM | [9] 55.7 µM and 234 µM | [10] 47.3 µM and 150 µM
inactive: [1] | [4] | [5] | [6] | [7] | [8]

CCC(=C(c1ccc(O)cc1)c1ccc(OCCN(C)C)cc1)c1ccccc1
active: [1] 11.2 µM | [2] 1.45 µM | [3] 13.1 µM | [4] 9.63 µM | [6] 11.7 µM | [7] 4.12 µM | [8] 11.1 µM | [9] 12.1 µM and 12.3 µM | [10] 7.1 µM and 9.34 µM
inactive: [1] | [2] | [3] | [4] | [5] | [6] | [7] | [8] | [9] | [10]

CC#C[C@]1(O)CC[C@H]2[C@@H]3CCC4=CC(=O)CCC4=C3[C@@H](c3ccc(N(C)C)cc3)C[C@@]21C
inactive: [1] | [2] | [3] | [5] | [6] | [8]
active: [1] 100 µM and 134 µM | [2] 8.96 µM and 9.17 µM and 10.6 µM | [3] 26.7 µM | [7] 8.4 µM [middle of 4 runs] | [10] 21.3 µM [middle of 4 runs]

CCCCCCCCOC(=O)CCCCCCCCC(=O)OCCCCCCCC
inactive: all assays above
